Results on 18 molecules are retold here after PubChem BioAssay (EPA / NIEHS).

Results filed as inconclusive are left out. Activity calls are given as the source filed them. How the source made its calls: active means hit-call score of the fitted dose curve at least 0.9, where 1 is the maximum; inconclusive means response in the unintended direction; inactive means score below 0.9.

One test has as its target Adra2b (gene 24174) (UniProt P19328). The test is described as follows: NVS_GPCR_rmAdra2B: NovaScreen (NVS) G Protein-Coupled Receptor Assay for hybird cells Adrenergic, Alpha 2B Receptor (Adra2B) (AID 2283306). Here is the method:
(§1) NVS_GPCR_rmAdra2B is a biochemical, single-readout assay that uses extracted gene-proteins from neuroglioma/blastoma hybrid cells in a tissue-based cell-free assay. Measurements were taken 1 hour after chemical dosing in a 48-well plate.NVS_GPCR_rmAdra2B is one of one assay component(s) measured or calculated from the NVS_GPCR_rmAdra2B assay. It is designed to make measurements of radioligand binding, a form of binding reporter, as detected with scintillation counting signals by Filter-based radiodetection technology.Data from the assay component NVS_GPCR_rmAdra2B was analyzed into 1 assay endpoint. This assay endpoint, NVS_GPCR_rmAdra2B, was analyzed in the positive analysis fitting direction relative to DMSO as the negative control and baseline of activity. Using a type of binding reporter, loss-of-signal activity can be used to understand changes in the binding as they relate to the gene Adra2b. Furthermore, this assay endpoint can be referred to as a primary readout, because the performed assay has only produced 1 assay endpoint. To generalize the intended target to other relatable targets, this assay endpoint is annotated to the gpcr intended target family, where the subfamily is rhodopsin-like receptor.
(§2) Binding assays used specific radioligands (tritiated, iodinated) with non-radioactive competitive displacement ligands in agonist or antagonist protocols (as indicated) and various reference compounds and inhibitors to titrate specific binding to receptors and transporters. Most enzyme assays (CYPs, kinases, phosphatases, proteases, HDACs) used recombinant protein and specific substrates (fluorescence mostly, some colorimetric and radioactive) and inhibitors, followed by a biochemical separation of substrate and product. All assays for the biochemical HTS were initially run in duplicate at a single concentration (10 uM for CYP450 assays and 25 uM for all others). […] Each assay was run with positive and negative controls, and concurrent controls on every plate. The follow-up (secondary) screen tested active chemical-pairs in concentration series, as well as a few additional assays not tested in the primary screen, some selected negative inactives, and several cases re-run in the concentration series for confirmatory purposes.

The target of test [1] is rat Opioid Receptor, Non-selective Sodium (Na+) Binding, Oprm1 (gene 25601) (UniProt P33535). The test is described as follows: NVS_GPCR_rOpiate_NonSelectiveNa: NovaScreen (NVS) G Protein-Coupled Receptor Assay for rat Opioid Receptor, Non-selective Sodium (Na+) Binding (AID 2283311). The procedure, abridged: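 Filtration radioligand binding on rat forebrain membrane preparations, read 1.5 h after dosing. Single-concentration 25 µM primary screen in duplicate, followed by singleton concentration series to 50 µM max for actives; DMSO baseline.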
Chain of rat Opioid Receptor, Non-selective Sodium (Na+) Binding, Oprm1 (gene 25601) (P33535 whole entry, looked up): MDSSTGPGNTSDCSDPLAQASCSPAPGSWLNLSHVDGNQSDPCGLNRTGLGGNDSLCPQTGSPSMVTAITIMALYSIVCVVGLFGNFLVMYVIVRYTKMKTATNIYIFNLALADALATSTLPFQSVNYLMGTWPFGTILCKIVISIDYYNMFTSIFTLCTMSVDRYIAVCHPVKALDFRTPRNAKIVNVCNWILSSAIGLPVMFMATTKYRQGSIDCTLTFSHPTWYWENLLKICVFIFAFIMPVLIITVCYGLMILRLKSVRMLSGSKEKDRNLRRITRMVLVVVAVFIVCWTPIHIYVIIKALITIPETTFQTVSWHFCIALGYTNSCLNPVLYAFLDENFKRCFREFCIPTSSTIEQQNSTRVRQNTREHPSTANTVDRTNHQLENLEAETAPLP

Test [2] concerns the target human Neonicotinoid receptor (NNR), CHRNA2 (gene 1135) (UniProt Q15822). The experiment in a line: NVS_LGIC_hNNR_NBungSens: NovaScreen (NVS) Ligand-Gated Ion Channel Assay for human Neonicotinoid receptor (NNR) (AID 2283313). A digest of the protocol: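 Compounds first screened in duplicate at 25 uM, then actives re-tested in single-replicate dose series up to 50 uM. Binding measured as displacement of specific radioligand from neuroblastoma membrane receptors after 2 h, scintillation read on filters.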

Test [3] concerns the target rat Neonicotinoid receptor (NNR), Chrna7 (gene 25302) (UniProt Q05941). The test is described as follows: NVS_LGIC_rNNR_BungSens: NovaScreen (NVS) Ligand-Gated Ion Channel Assay for rat Neonicotinoid receptor (NNR) (AID 2283315). A digest of the protocol: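 Rat cortical membrane preparation incubated 2.5 h with tritiated or iodinated radioligand and test chemical. Bound radioactivity was filtered and counted by scintillation, and displacement was analysed against DMSO.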

In test [4] the target is rat Vasopressin 1 Receptor (V1), Avpr1a (gene 25107) (UniProt P30560). The test is described as follows: NVS_GPCR_rV1: NovaScreen (NVS) G Protein-Coupled Receptor Assay for rat Vasopressin 1 Receptor (V1) (AID 2283316). The protocol: NVS_GPCR_rV1 is a biochemical, single-readout assay that uses extracted gene-proteins from Rat liver membranes in a tissue-based cell-free assay. Measurements were taken 1.5 hours after chemical dosing in a 48-well plate.NVS_GPCR_rV1 is one of one assay component(s) measured or calculated from the NVS_GPCR_rV1 assay. It is designed to make measurements of radioligand binding, a form of binding reporter, as detected with scintillation counting signals by Filter-based radiodetection technology.Data from the assay component NVS_GPCR_rV1 was analyzed into 1 assay endpoint. This assay endpoint, NVS_GPCR_rV1, was analyzed in the positive analysis fitting direction relative to DMSO as the negative control and baseline of activity. […] Furthermore, this assay endpoint can be referred to as a primary readout, because the performed assay has only produced 1 assay endpoint. […]
Binding assays used specific radioligands (tritiated, iodinated) with non-radioactive competitive displacement ligands in agonist or antagonist protocols (as indicated) and various reference compounds and inhibitors to titrate specific binding to receptors and transporters. Most enzyme assays (CYPs, kinases, phosphatases, proteases, HDACs) used recombinant protein and specific substrates (fluorescence mostly, some colorimetric and radioactive) and inhibitors, followed by a biochemical separation of substrate and product. […]

Test [5] deals with rat Neurokinin-3 Receptor (NK3), Tacr3 (gene 24808) (UniProt P16177). The test is described as follows: NVS_GPCR_rNK3: NovaScreen (NVS) G Protein-Coupled Receptor Assay for rat Neurokinin-3 Receptor (NK3) (AID 2283310). A digest of the protocol: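 Filter-based radioligand displacement on rat cortex membrane preparations, read by scintillation 2 h post-dose. Chemicals first tested in duplicate at 25 uM; actives followed up in concentration series with a 50 uM maximum.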
Chain of rat Neurokinin-3 Receptor (NK3), Tacr3 (gene 24808) (P16177 whole entry, looked up): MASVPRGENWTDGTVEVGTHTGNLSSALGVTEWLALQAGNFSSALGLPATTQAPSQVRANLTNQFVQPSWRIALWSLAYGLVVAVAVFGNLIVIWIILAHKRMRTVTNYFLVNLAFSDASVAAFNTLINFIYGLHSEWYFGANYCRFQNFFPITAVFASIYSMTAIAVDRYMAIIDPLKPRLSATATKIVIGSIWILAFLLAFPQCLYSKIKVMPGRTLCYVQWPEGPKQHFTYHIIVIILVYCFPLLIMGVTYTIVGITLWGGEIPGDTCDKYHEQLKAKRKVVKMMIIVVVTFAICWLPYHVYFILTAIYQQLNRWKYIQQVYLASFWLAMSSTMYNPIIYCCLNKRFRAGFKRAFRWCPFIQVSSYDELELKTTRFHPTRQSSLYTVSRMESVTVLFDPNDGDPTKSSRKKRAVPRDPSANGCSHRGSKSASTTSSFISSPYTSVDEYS

Test [6] deals with rat Neurokinin-1 Receptor (NK1), Tacr1 (gene 24807) (UniProt P14600). The experiment in a line: NVS_GPCR_rNK1: NovaScreen (NVS) G Protein-Coupled Receptor Assay for rat Neurokinin-1 Receptor (NK1) (AID 2283309). The protocol:
as §1, with “NVS_GPCR_rNK1” for “NVS_GPCR_rmAdra2B”, “Rat submaxillary gland membranes” for “neuroglioma/blastoma hybrid cells”, “plate.NVS_GPCR_rNK1” for “plate.NVS_GPCR_rmAdra2B”, “NVS_GPCR_rNK1,” for “NVS_GPCR_rmAdra2B,”, “Tacr1.” for “Adra2b.”
as §2

Test [7] addresses rat Glutamate Metabotropic Receptor 5 (MGluR5), Grm5 (gene 24418) (UniProt P31424). The experiment in a line: NVS_GPCR_rmMGluR5: NovaScreen (NVS) G Protein-Coupled Receptor Assay for rat Glutamate Metabotropic Receptor 5 (MGluR5) (AID 2283307). A digest of the protocol:
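Compounds first screened in duplicate at 25 uM, then in concentration series up to 50 uM if over threshold. Radioligand displacement on rat whole-brain membranes, filtration and scintillation counting after 1.5 h; binding loss relative to DMSO.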

The target of test [8] is rat Somatostatin Receptor (SST), Sstr1 (gene 25033) (UniProt P28646). The experiment in a line: NVS_GPCR_rSST: NovaScreen (NVS) G Protein-Coupled Receptor Assay for rat Somatostatin Receptor (SST) (AID 2283314). The procedure, abridged: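 Single-concentration duplicate screen (25 uM), then concentration-response up to 50 uM for chemicals passing a threshold such as 30% inhibition. Membranes came from rat forebrain. Binding was measured 1 h post-dose by filter radiodetection and scintillation, relative to DMSO.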
Chain of rat Somatostatin Receptor (SST), Sstr1 (gene 25033) (P28646 whole entry, looked up): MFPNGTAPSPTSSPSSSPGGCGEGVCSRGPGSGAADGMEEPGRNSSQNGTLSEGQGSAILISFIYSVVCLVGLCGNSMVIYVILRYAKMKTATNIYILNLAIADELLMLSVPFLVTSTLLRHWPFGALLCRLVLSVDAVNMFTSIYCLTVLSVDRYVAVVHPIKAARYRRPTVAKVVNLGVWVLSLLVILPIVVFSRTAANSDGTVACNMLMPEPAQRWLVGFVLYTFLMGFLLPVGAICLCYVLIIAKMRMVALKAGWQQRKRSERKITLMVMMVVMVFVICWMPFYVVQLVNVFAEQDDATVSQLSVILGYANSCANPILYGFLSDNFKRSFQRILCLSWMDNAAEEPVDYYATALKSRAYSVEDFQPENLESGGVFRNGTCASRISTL

The target of test [9] is Metabotropic glutamate receptor 1 (Rattus norvegicus) (UniProt P23385). The test is described as follows: NVS_GPCR_rmMGluR1: NovaScreen (NVS) G Protein-Coupled Receptor Assay for rat Glutamate Metabotropic Receptor 1 (MGluR1) (AID 2283305). The protocol: as §1, with “NVS_GPCR_rmMGluR1” for “NVS_GPCR_rmAdra2B”, “Rat cerebellum” for “neuroglioma/blastoma hybrid cells”, “96-well plate.NVS_GPCR_rmMGluR1” for “48-well plate.NVS_GPCR_rmAdra2B”, “NVS_GPCR_rmMGluR1,” for “NVS_GPCR_rmAdra2B,”, “Grm1.” for “Adra2b.”, “metabotropic glutamate” for “rhodopsin-like”
Chain of Metabotropic glutamate receptor 1 (Rattus norvegicus) (P23385 whole entry, looked up): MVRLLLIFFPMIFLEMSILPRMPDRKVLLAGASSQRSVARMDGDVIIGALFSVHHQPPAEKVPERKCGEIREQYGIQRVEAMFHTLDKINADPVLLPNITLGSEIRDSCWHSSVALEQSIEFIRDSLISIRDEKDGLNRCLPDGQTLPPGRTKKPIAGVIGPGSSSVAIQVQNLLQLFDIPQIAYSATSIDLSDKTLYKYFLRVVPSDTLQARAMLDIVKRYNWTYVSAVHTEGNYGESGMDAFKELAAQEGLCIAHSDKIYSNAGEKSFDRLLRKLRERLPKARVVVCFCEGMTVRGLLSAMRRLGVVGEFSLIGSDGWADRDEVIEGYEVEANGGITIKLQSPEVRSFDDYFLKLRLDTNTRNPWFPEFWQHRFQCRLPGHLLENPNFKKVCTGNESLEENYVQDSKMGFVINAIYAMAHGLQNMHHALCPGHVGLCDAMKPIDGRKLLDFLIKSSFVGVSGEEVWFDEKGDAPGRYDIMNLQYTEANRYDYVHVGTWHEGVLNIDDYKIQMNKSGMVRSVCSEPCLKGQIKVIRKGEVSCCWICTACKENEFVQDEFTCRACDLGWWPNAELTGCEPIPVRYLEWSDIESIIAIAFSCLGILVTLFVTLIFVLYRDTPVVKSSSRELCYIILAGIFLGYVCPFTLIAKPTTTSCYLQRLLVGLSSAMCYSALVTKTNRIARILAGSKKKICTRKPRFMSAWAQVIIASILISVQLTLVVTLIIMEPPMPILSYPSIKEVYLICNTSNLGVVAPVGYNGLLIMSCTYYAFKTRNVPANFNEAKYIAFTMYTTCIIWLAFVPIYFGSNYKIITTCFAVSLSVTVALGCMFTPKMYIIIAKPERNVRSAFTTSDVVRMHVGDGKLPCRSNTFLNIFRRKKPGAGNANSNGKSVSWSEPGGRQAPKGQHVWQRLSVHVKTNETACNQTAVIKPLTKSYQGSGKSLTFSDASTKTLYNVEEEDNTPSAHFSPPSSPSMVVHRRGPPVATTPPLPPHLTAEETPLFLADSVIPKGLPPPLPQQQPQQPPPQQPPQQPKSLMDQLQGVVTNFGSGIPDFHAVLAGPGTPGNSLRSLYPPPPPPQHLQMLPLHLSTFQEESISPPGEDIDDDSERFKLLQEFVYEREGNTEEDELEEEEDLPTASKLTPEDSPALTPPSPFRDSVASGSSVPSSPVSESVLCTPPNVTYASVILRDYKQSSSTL
Binding assays used specific radioligands (tritiated, iodinated) with non-radioactive competitive displacement ligands in agonist or antagonist protocols (as indicated) and various reference compounds and inhibitors to titrate specific binding to receptors and transporters. Most enzyme assays (CYPs, kinases, phosphatases, proteases, HDACs) used recombinant protein and specific substrates (fluorescence mostly, some colorimetric and radioactive) and inhibitors, followed by a biochemical separation of substrate and product. All assays for the biochemical HTS were initially run in duplicate at a single concentration (10 uM for CYP450 assays and 25 uM for all others). Assay-chemical combinations meeting a pre-defined threshold (e.g., 30% inhibition and other criteria defined below) were then run in singleton concentration-response format with maximum concentration of 20 uM for CYPs and 50 uM for all others. Each assay was run with positive and negative controls, and concurrent controls on every plate. The follow-up (secondary) screen tested active chemical-pairs in concentration series, as well as a few additional assays not tested in the primary screen, some selected negative inactives, and several cases re-run in the concentration series for confirmatory purposes.

Chain of Adra2b (gene 24174) (P19328 whole entry, looked up): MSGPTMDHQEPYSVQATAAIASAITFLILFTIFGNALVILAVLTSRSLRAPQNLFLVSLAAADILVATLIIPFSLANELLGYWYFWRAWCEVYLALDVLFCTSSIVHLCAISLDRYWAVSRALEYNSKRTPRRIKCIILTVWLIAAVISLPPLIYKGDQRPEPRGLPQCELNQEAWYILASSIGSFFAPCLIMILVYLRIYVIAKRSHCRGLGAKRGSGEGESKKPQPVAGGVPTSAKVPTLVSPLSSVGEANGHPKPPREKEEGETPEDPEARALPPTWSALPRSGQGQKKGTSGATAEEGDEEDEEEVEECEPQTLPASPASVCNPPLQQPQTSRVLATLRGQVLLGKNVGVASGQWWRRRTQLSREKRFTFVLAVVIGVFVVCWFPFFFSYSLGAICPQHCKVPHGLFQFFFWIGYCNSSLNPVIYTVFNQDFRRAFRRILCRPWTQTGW
Chain of rat Neurokinin-1 Receptor (NK1), Tacr1 (gene 24807) (P14600 whole entry, looked up): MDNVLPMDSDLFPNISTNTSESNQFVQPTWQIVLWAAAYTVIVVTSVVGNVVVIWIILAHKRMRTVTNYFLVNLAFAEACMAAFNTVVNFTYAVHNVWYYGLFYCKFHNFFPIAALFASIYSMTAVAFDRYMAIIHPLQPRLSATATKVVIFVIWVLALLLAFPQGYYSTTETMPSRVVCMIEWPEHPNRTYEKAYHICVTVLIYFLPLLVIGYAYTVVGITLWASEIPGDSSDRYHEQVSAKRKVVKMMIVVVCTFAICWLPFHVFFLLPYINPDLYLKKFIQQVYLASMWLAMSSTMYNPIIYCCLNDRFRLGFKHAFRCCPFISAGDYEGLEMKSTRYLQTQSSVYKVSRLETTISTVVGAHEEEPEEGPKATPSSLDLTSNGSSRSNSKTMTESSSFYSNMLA
Chain of rat Glutamate Metabotropic Receptor 5 (MGluR5), Grm5 (gene 24418) (P31424 whole entry, looked up): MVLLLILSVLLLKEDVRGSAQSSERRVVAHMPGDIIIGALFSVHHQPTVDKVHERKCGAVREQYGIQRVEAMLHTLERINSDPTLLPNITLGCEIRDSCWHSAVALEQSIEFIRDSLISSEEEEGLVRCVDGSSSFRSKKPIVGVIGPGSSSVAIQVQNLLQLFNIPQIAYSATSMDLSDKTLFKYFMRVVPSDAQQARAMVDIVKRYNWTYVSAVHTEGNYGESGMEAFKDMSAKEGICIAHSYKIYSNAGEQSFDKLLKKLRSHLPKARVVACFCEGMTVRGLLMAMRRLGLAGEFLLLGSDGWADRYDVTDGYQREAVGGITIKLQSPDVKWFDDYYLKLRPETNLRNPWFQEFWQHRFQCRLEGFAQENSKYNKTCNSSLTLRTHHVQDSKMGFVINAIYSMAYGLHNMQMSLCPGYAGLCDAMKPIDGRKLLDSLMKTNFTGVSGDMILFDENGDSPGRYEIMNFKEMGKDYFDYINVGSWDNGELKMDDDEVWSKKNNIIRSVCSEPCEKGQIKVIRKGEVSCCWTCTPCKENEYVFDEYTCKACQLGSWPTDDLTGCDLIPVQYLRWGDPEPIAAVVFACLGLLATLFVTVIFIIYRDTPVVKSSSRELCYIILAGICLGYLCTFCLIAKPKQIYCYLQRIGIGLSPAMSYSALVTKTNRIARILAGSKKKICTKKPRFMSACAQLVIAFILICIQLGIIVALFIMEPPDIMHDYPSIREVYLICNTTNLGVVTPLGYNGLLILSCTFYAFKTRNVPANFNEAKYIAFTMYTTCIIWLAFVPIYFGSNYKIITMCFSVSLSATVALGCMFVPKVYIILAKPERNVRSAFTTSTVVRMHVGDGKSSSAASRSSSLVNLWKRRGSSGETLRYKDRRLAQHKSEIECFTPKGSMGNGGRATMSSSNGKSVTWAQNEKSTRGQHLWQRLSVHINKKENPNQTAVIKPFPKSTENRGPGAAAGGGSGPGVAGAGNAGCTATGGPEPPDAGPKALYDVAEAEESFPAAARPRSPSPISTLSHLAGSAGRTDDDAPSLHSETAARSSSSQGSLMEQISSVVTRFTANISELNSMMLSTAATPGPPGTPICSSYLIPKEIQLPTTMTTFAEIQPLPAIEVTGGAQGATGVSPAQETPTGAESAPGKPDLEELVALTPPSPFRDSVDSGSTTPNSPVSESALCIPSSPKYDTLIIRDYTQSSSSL
Chain of human Neonicotinoid receptor (NNR), CHRNA2 (gene 1135) (Q15822 whole entry, looked up): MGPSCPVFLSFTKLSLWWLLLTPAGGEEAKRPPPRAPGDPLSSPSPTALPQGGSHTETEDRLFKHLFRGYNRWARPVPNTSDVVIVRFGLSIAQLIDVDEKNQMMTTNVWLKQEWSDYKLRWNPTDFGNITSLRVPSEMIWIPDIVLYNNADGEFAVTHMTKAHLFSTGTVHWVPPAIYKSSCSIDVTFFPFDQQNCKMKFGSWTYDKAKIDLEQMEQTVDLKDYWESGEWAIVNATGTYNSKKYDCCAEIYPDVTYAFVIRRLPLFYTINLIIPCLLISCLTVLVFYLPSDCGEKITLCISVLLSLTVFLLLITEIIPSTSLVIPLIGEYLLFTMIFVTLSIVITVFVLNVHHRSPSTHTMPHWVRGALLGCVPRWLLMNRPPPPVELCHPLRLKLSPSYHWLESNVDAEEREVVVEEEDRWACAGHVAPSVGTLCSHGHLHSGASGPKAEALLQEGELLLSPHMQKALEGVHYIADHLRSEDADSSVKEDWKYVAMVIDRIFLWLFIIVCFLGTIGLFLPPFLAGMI

Take `CCOC(=O)[C@]1(c2ccccc2)Oc2ccccc2[C@@H]1N`: the AC50 (in general, the midpoint of the concentration-response curve, whichever way the signal moves) was 1.76 µM (active) with Adra2b (gene 24174), 21.3 µM (active) in [1] and 25 µM (active) in [3]. Further, the result in test [2] was inactive.
As to `C1=Cc2cccc3cccc1c23`, the AC50 in test [4] is 1.11 µM (active).
Regarding `N#CC(Br)Br`, the molecule was classed as inactive in [5].
As to `Clc1ccc(C(c2ccc(Cl)cc2)C(Cl)(Cl)Cl)cc1`, the molecule was called inactive in [6].
As to `Cn1cc(-c2ccccc2)c(=O)c(-c2cccc(C(F)(F)F)c2)c1`, the call in [7] was inactive.
`O=C(O)C1C2CCC(O2)C1C(=O)O` (centres undefined): the AC50 in test [8] is 3.96 µM (active).
With `CCCCCCCCn1sccc1=O`, the AC50 in [9] was 21.2 µM (active); with Adra2b (gene 24174), 26 µM (active); in test [1], 32.5 µM (active). Also, the outcome in test [5] was inactive.
Regarding `CS(=O)(=O)NC(=O)c1cc(Oc2ccc(C(F)(F)F)cc2Cl)ccc1[N+](=O)[O-]`, the AC50 in [8] is 1.38 µM (active).
In the case of `CCN(CC)CCO`, the result in [7] was inactive.
Take `CC(C)(C)OOC(=O)c1ccccc1`: in [6], the outcome was inactive.
Consider `O=C(Oc1ccc(Br)cc1)N1CCN2CCC1CC2`, for which the call with Adra2b (gene 24174) was inactive. The AC50 in test [2] was 8.47 µM (active).
In the case of `[Cl-].[Cl-].[Hg+2]`, the AC50 in [9] was 14 µM (active); with Adra2b (gene 24174), 6.72 µM (active); in test [6] it was 14.2 µM (active); in test [5] it was 12.9 µM (active); in [1] it was 16.7 µM (active).
As for `C[C@]12C=CC3=C4CCC(=O)C=C4CC[C@H]3[C@@H]1CC[C@@H]2O`, the values for the AC50 (with Adra2b (gene 24174); in test [6]) were 20.7 µM (active) and 25 µM (active), respectively.
As for `O=C(N[C@H](c1ccccc1)[C@@H]1CN2CCC1CC2)c1c(Cl)ccc(C(F)(F)F)c1Cl`, the AC50 was 37.5 µM (active) in test [6], 28.9 µM (active) in [5] and 37.5 µM (active) in test [1].
`O=[N+]([O-])C(Br)(CO)CO`: the half-maximal activity concentration (AC50) is 40.5 µM (active) in test [9] and 11 µM (active) in [1].
Regarding `CCCCCCCCOC(=O)c1ccc(C(=O)OCCCCCCCC)c(C(=O)OCCCCCCCC)c1`, in test [8], the AC50 was 0.326 µM (active).
`CCC[CH2][Sn]([Cl])([CH2]CCC)[CH2]CCC`: the AC50 in test [9] was 2.5 µM (active); in test [7], 25 µM (active); in test [5], 1.43 µM (active); in test [1] it was 8.92 µM (active). Also, the outcome (with Adra2b (gene 24174); in [8]) was inactive.
As to `CC(C)(C)C(O)(CCc1ccc(Cl)cc1)Cn1cncn1` (centres undefined), the molecule was classed as inactive with Adra2b (gene 24174). Besides, the AC50 in test [6] was 12.9 µM (active).
